Compound activity from PubChem.
SNCA viab count = counter-screen for SNCA expression inhibitors: cell viability; HEK-293-SNCA-luc viability, GF-AFC fluorescence, 24 h; Potency, µM (doses to about 57.1 µM), most hits filed as cytotoxic; actives 0.12% (n = 150,000); AID 1671193; note: nearly all actives have a fitted effect of over 30% in size
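Cytotoxicity counterscreen: after 24 h compound treatment of genome-edited SNCA-luciferase HEK-293 cells, live-cell protease substrate GF-AFC read by fluorescence after 30 min; activity scaled between DMSO (0%) and medium-only (-100%), curves Hill-fitted.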
NPR1 antag = human Npr1 receptor antagonism. P16066. Potency, µM (titrated, usually from 46.3 µM), most hits filed as inhibitors. HEK293 hNpr1 GloSensor cGMP, ANP-stimulated luminescence. actives 1.6% (n = 76,000). AID 1347048; calls by dose curve; note: nearly all actives have a fitted effect of over 60% in size
Target sequence (P16066 whole entry, looked up): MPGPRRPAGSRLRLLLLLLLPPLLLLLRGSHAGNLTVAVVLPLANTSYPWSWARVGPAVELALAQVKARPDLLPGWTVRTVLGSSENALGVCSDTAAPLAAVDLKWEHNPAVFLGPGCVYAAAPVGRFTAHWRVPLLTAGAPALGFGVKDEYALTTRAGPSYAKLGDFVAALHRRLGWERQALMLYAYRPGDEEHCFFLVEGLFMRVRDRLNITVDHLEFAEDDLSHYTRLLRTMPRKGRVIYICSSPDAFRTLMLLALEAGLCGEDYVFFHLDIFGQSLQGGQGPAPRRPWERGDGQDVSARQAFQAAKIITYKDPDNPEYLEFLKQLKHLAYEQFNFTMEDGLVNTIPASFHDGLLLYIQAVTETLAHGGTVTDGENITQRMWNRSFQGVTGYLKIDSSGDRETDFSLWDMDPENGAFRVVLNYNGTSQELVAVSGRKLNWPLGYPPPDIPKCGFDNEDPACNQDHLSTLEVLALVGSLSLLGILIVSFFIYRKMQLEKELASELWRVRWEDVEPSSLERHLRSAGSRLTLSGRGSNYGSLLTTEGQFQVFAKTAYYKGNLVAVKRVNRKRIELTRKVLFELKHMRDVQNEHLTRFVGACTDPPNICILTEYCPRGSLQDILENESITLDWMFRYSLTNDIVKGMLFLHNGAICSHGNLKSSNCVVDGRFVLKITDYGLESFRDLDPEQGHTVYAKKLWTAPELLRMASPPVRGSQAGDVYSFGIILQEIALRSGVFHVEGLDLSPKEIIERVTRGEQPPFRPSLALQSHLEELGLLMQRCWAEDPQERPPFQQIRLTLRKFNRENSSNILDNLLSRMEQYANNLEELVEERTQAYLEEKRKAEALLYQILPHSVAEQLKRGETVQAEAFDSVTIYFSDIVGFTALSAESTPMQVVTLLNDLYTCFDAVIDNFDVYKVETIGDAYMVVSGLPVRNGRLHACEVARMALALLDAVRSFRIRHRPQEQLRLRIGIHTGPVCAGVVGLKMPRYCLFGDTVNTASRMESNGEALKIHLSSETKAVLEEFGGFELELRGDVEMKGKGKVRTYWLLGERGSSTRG
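HEK293 cells stably expressing human Npr1 and cGMP GloSensor pGS-40F, loaded 2 h with 2% GloSensor reagent, given compound 30 min at room temperature. Luminescence read before and 20 min after 0.1 nM hNppA.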
FLuc inh-1 = inhibitors of firefly (Photinus pyralis) luciferase | purified P. pyralis luciferase, luminescence, biochemical | actives 2.5% (n = 76,000) | P08659 | AID 1347043 | Potency, µM (titrated, usually from 115 µM), most hits filed as inhibitors; note: nearly all actives have a fitted effect of over 65% in size
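Cell-free enzyme assay, 10nM P. pyralis luciferase, luciferin and ATP each at 10uM. Inhibition profiled over a 6-point titration, read as luminescence.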
HEK293 tox = HEK 293 cell cytotoxicity | HEK 293 viability, ATP luminescence (CellTiter-Glo), 48-72 h | Potency, µM (series often up to 115 µM), actives largely listed as inhibitors | actives 6.6% (n = 94,000) | AID 1345083; note: nearly all actives have a fitted effect of over 60% in size
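Cytotoxicity was scored by loss of ATP-coupled luminescence (CellTiter-Glo) in HEK 293 cells. Compound treatment ran 48 or 72 hr at 37 degree Celsius, 5% CO2, 95% humidity.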
SNCA expr inhib = inhibitors of alpha-synuclein (SNCA) gene expression; actives 0.17% (n = 140,000); Potency, µM (series often up to 57.2 µM), usual class: inhibitors; HEK-293 SNCA-luciferase knock-in, luminescence, 24 h; note: nearly all actives have a fitted effect of over 45% in size
3T3 cytotox = cytotoxic compounds in NIH 3T3 cells; Potency, µM (series often up to 96.7 µM), usual class: inhibitors; NIH 3T3 viability, CellTiter-Glo ATP luminescence, 48-72 h; AID 1345082; actives 4.3% (n = 94,000); note: nearly all actives have a fitted effect of over 55% in size
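Mouse fibroblast NIH 3T3 cells, 400 per well, received compound via pintool and were incubated for 48 or 72 hr prior to CellTiter-Glo ATP luminescence measurement.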
FLuc SDR -ATP = firefly luciferase binding stabilization, ATP absent. Potency, µM (titrated, usually from 32.7 µM), actives largely listed as activators. actives 7.8% (n = 1,300). Purified FLuc-C-HiBiT, Nano-Glo HiBiT luminescence, no ATP. shares compounds with FLuc inh-1; note: nearly all actives have a fitted effect of over 55% in size
FLuc SDR ATP = binders stabilizing firefly luciferase, plus ATP. shares compounds with FLuc inh-1. purified FLuc-C-HiBiT + ATP, HiBiT complementation luminescence. Potency, µM (series often up to 32.7 µM), most hits filed as activators. actives 8.7% (n = 1,300). AID 1963319;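 note: signal reports ligand binding via conformational change of the enzyme rather than luciferase catalysis; nearly all actives have a fitted effect of over 55% in size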
FLuc inh-2 = firefly luciferase enzyme inhibition; purified FLuc-C-HiBiT enzyme, luciferin luminescence; Potency, µM (series often up to 32.7 µM), hits mostly inhibitors; shares compounds with FLuc inh-1; actives 42% (n = 1,300); AID 1963320; note: nearly all actives have a fitted effect of over 70% in size
Numbers stand for hits; i = inactive; ? = inconclusive; nt = no result shown; [ ] = dose if it differs, or a comment. Rows were chosen to be rich in hits. Some 7.2% of all compounds tested hit in one or more screens of this group. Unless noted, calls come from the whole dose curve; as a rule, active = well fitted curve in the direction sought with a large enough effect; inconclusive = small, poorly fitted or top-dose-only effect, or another doubt; inactive = no such curve, though single readings can be large; an effect the other way counts as inactive or inconclusive.

SMILES	SNCA viab count	NPR1 antag	FLuc inh-1	HEK293 tox	SNCA expr inhib	3T3 cytotox	FLuc SDR -ATP	FLuc SDR ATP	FLuc inh-2
Cc1cc(C)n(CC(=O)NCc2cc(N3CCOCC3)ncn2)c(=O)n1	i	i	i	?	i	i	nt	nt	nt
CCCc1noc(-c2nc(-c3ccccc3F)no2)n1	i	?	5.6µM	i	i	i	i	i	?
O=C(Nc1ccc(F)cc1)Nc1cccc(-c2ccc(N3CCOCC3)nn2)c1	i	?	0.891µM	?	i	?	?	?	1.97µM
CSc1ccc(NC(=O)c2ccc3c(c2)N(C)C2CCCN2C3=O)cc1 (configuration not stated)	i[12.5 µM]	i	14.1µM	?	i	i	i	?	?
COc1ccc(N2CC3CCC(C2)N3Cc2cccc(-c3cccnc3)c2)cc1	i	nt	nt	39.8µM	?	?	nt	nt	nt
Cc1ccc(NC(=O)C2CCN(C(=O)c3nnn4c3COC(c3ccc(C)cc3)C4)CC2)cc1 (configuration not stated)	i	i	?	i	i	i	nt	nt	nt
Cc1ccc(-c2nc3ccccc3s2)cc1NC(=O)c1ccc(-c2cccc(Cl)c2)o1	nt	nt	nt	nt	nt	nt	i	i	i
CCn1ccnc1C1CCN(c2nc3ccccc3s2)CC1	i	?	3.16µM	?	i	i	i	i	?
CCNC(=O)O[C@@H]1CO[C@H]2[C@@H]1OC[C@@H]2NC(=O)Nc1ccc(C(C)C)cc1	i	i	i	i	i	i	nt	nt	nt
Cn1cc(CN2CCC(C(=O)N3CCCC3)CC2)c(-c2ccc(C3CCCCC3)cc2)n1	i	i	i	i	i	i	nt	nt	nt
COc1cccc(-c2noc(Nc3ccc4c(c3)OCO4)n2)c1	i	?	2µM	?	i	?	i	?	6.2µM
COc1cc(OC)cc(C(=O)Nc2ccc(-c3nc4ccccc4s3)cc2C)c1	i	nt	nt	nt	i	nt	i	i	i
CCOCCCNC(=O)C1CCCN1Cc1ccc(-c2cncnc2)cc1 (configuration not stated)	i	nt	nt	i	i	i	nt	nt	nt
COc1cccc(-c2cc3c(=O)n(CC(O)c4cccc(C#N)c4)ccn3n2)c1 (configuration not stated)	i	i	i	i	i	i	nt	nt	nt
CNC(=O)c1cccc(-c2cnc(NC(=O)c3cn(C)cn3)c3c2CCO3)c1	nt	nt	nt	nt	nt	nt	i	?	?
O=C(c1cc(Cl)ccc1F)N1CCC(Cc2nc(-c3cnccn3)no2)CC1	i	i	i	?	i	?	nt	nt	nt
CN(C)c1ccc(-c2cc3c(ccn3C)c(C(=O)NCc3cccnc3)n2)cc1	i	i	?	?	i	?	nt	nt	nt
C[C@@H]1CN(c2nc(-c3ccccc3)no2)CC[C@@]1(O)C1CCC1	i	5.62µM	0.355µM	?	14.1µM	?	?	?	1.76µM
CC1CCN(C(=O)CCC2(Cc3ccc4ccccc4c3)CCC(=O)N2)CC1 (configuration not stated)	i	i	i	i	i	i	nt	nt	nt
Cc1cc(C(F)(F)F)n(CC(C)Cn2cc(-c3cncnc3)nn2)n1 (configuration not stated)	i	i	i	i	i	i	nt	nt	nt
COc1ccc(N2CCN(C(=O)Cn3cccc3-c3nc(-c4ccc5c(c4)OCO5)no3)CC2)cc1	i	i	i	i	i	i	i	i	i
O=C(Cc1cccc(Cl)c1)N1CCN(C(=O)c2nc3cccnc3n(CCc3ccccc3)c2=O)CC1	i	nt	nt	?	i	?	nt	nt	nt
Cc1ccc(C2Cn3nnc(C(=O)N4CCC(C(=O)Nc5ccccc5)CC4)c3CO2)cc1 (configuration not stated)	i	i	13µM	i	i	i	i	?	?
CCOc1ccc(C(=O)Nc2ccc(-c3nc4ccccc4s3)cc2)cc1[N+](=O)[O-]	nt	nt	nt	nt	nt	nt	i	i	i
Cc1ccc(/C=C/C(=O)N2CCC(c3nc4ccccc4o3)CC2)cc1	i	nt	nt	nt	i	nt	i	?	?
SMILES	SNCA viab count	NPR1 antag	FLuc inh-1	HEK293 tox	SNCA expr inhib	3T3 cytotox	FLuc SDR -ATP	FLuc SDR ATP	FLuc inh-2
Cc1ccc(Nc2ccnc(N3CCN(C(=O)Cc4ccc(F)cc4)CC3)n2)cc1	i	nt	nt	?	i	31.6µM	nt	nt	nt
Cc1cc(C(=O)N2CCN(c3ccnc4ccnn34)CC2)ccc1Cl	i	nt	nt	?	i	?	nt	nt	nt
Cc1ccc(C(=O)Nc2ccc(-c3nc4ccccc4s3)cc2C)cc1C	i	nt	nt	nt	i	nt	i	i	i
COCCN1C(=O)CCc2cc(NC(=O)c3ccc(OC(F)(F)F)cc3)ccc21	i	i	?	?	i	?	nt	nt	nt
CC1=C(C(=O)OC(C)C)C(c2ccc(C)cc2)N2C(CC(=O)N3CCCCC3)=CSC2=N1 (configuration not stated)	i	i	i	?	?	?	nt	nt	nt
CC(C)c1ccc(C(=O)Nc2ccc(-c3nc4ccccc4s3)c(Cl)c2)cc1	i	nt	nt	nt	i	nt	i	i	i
CC(=O)Nc1ccc(NC(=O)c2cc(-c3ccc4c(c3)OCCO4)on2)cc1	i	nt	nt	nt	i	nt	?	?	0.624µM
CN1CCN(c2ccc(-c3cccc(N)c3)nn2)CC1	i	?	11µM	i	22µM	i	i	?	6.2µM
COc1ccc(OCC(=O)Nc2cc(-c3nc4ccccc4s3)ccc2C)cc1	i	nt	nt	nt	i	nt	i	i	?
Cc1cccc(CCNC(=O)c2sc3nc4n(c(=O)c3c2C)CCCC4)c1	i	nt	nt	nt	i	nt	i	i	i
CNc1nc2c(c(C(=O)N3CCCC3)n1)CN(CCC(C)c1ccc(C)o1)CC2 (configuration not stated)	i	i	i	i	i	i	nt	nt	nt
COc1ccc(NC(=O)Nc2nnc(C)s2)cc1	i	nt	nt	nt	i	nt	i	i	?
O=C(O)C1(Oc2ccc3ccccc3c2)CCN(c2ncnc3nc[nH]c23)CC1	i	i	i	i	i	i	i	i	i
COc1ccccc1-c1ccc(C(=O)N2CCC(NC(=O)N(C)C)CC2)cc1	i[12.5 µM]	nt	nt	i	?	i	nt	nt	nt
CCSc1ccccc1C(=O)Nc1ccc(-c2nc3ccccc3s2)c(O)c1	i	nt	nt	nt	i	nt	i	i	i
CN(C)c1ccc(CN2CCC(c3nc4ccncc4[nH]3)C2)cc1 (configuration not stated)	i	i	i	?	i	i	nt	nt	nt
COc1ccc(-c2cc3nc4c(c(=O)n3[nH]2)CN(C(=O)NCc2ccco2)CC4)cc1	i	i	7.08µM	?	?	?	?	i	11.1µM
CNC(=O)c1cccc(-c2cnc(NC(=O)c3ccncc3)c3c2CCO3)c1	i	i	12.6µM	i	i	?	i	?	?
c1ccc2sc(-c3cc4c(c(OC5CCOC5)c3)OCCN(Cc3cccn3-c3nccs3)C4)nc2c1 (configuration not stated)	nt	nt	nt	nt	nt	nt	i	i	i
CN(Cc1ccc2nonc2c1)Cc1cn(-c2ccccc2)nn1	i	i	i	?	i	i	nt	nt	nt
COc1cccc(CC(=O)Nc2ccc(-c3nc4ccccc4s3)cc2)c1	i	nt	nt	nt	i	nt	i	i	?
COc1ccc(-c2c(C(=O)NCc3ccc(F)c(F)c3)nc3sccn23)cc1	i	nt	nt	?	i	?	nt	nt	nt
CSc1cccc(NC(=O)Nc2cccc(-c3ccc(N4CCOCC4)nn3)c2)c1	i	?	0.79µM	28µM	i	35µM	?	?	1.6µM
